PubChem BioAssay (NCATS)
Active and inactive are the calls of the source. The call rests on the fitted dose curve; in most records, active means well fitted curve in the direction sought with a large enough effect; inactive means no such curve, though single readings can be large or run the other way.

Experiment: qHTS for small molecule inhibitors of Yes1 kinase: Counter Assay (AID 686950);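 further: no kinase present so only ADP-Glo detection of a fixed ADP amount is tested; luminescence from ADP-Glo reporting ADP in a fixed ATP and ADP mixture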
Conditions: series mostly up to 76.9 µM
Excerpt: The Src family of non-receptor protein tyrosine kinases contains nine members, including Yes1, Src, Fyn, Lyn, and […]. These kinases have important roles in a variety of cellular functions, such as cell proliferation, survival, and differentiation. Src, the most well characterized member of this family, has been previously identified as a proto-oncogene. […] In melanoma, it has been shown that Yes1, and not other family members, such as Src, is functionally involved in the malignant phenotype. Additionally, a recent study examining the downregulation of Yes1 by shRNA found significant effects on cell survival/growth for basal-like and Her2-positive breast cancers. Despite the potential for Yes1 to be a target for the above-described cancers, there are very few reports on the identification of potent and selective inhibitors of Yes1 kinase. Antagonists of Yes1 would further elucidate Yes1 biology and help to confirm whether Yes1 is a viable target for therapeutic intervention in a variety of cancers.
A compound that inhibits Yes1 could be important for the treatment of various cancers in which Yes1 is highly expressed and can also be used as a tool compound to help further elucidate Yes1 biology. To that end, we have developed a sensitive HTS biochemical assay for Yes1 activity. This assay was screened against several small compound libraries to look for modulators of activity. The cherrypicked compounds were screened against this counter assay, which evaluates whether the compounds have any effect on the ADP-Glo detection kit. Compounds that show inhibition in this assay have interference with the detection system. Inactivity is the desired output for this assay.
NIH Molecular Libraries Probe Production Centers Network [MLPCN]
NIH Chemical Genomics Center [NCGC]
Two microliter of buffer (columns 1-48) are dispensed into Greiner, white solid-bottom 1536-well assay plates. Compounds (23 nL) are then transferred via Kalypsys pin tool equipped with 1536-pin array (10 nL slotted pins, V&P Scientific, San Diego, CA). The library compounds are in columns 5-48 and columns 1-4 serve as controls with DMSO. Following addition of compound and a 20 minute incubation, 1 uL of substrate/product mix (ATP and ADP from Sigma-Aldrich, St. Louis, MO) is added to columns 1, 2, 5-48 and 1 uL of substrate (ATP) is added to columns 3-4, and the plate is incubated for 60 minutes at room temperature. The amount of ADP is then quantified by the ADP-Glo Kit (Promega, Madison, WI). First, 2 uL of the first kit reagent is added, and the reaction is incubated for 45 minutes; then, 4 uL of the second kit reagent are added and the reaction is incubated for 30 minutes at which time the luminescence is read on a Viewlux plate reader (Perkin-Elmer, Waltham, MA). The final concentration of reagents in the reaction are 0.08 mM ATP and 0.02 mM ADP (or 0.1 mM ATP in the no ADP control columns), 100 uM EGTA, 10 mM MgCl2, 50 mM Tris pH 7.5, 1 mM DTT, 150 mM NaCl, 0.01% Brij-35, and 5% glycerol. Data are normalized to DMSO-treated control columns with ATP and […] (maximum signal) and with just ATP (minimum signal).

| SMILES | outcome |
| --- | --- |
| C[C@@H]1[C@@H](CC(C[C@H]2O[C@@H]3O[C@]4(C)CC[C@@H]5[C@H](C)CC[C@@H]([C@H]2C)[C@@]35OO4)C[S+](=O)([O-])c2ccc(COC(=O)N(C)C)cc2)O[C@@H]2O[C@]3(C)CC[C@H]4[C@H](C)CC[C@@H]1[C@@]24OO3 (some centres not stated) | inactive |
| Cn1c(CCCC(=O)O)nc2cc(N(CCCl)CCCl)ccc21 | inactive |
| CNC(=O)N1N=C(c2ccc(N)cc2)c2cc3c(cc2CC1C)OCO3 (configuration not stated) | inactive |
| COC1(CS(=O)c2ccccc2)CCN(CCc2c[nH]c3ccc(F)cc23)CC1 (configuration not stated) | inactive |
| O=C(O)C(=O)c1cn(Cc2ccccc2)c2ccc(-c3ccc(OC(F)(F)F)cc3)cc12 | inactive |
| CC(O)(CS(=O)(=O)c1ccc(F)cc1)C(=O)Nc1ccc(C#N)c(C(F)(F)F)c1 (configuration not stated) | inactive |
| C[C@@H]1[C@@H](C(=O)C[C@H]2O[C@@H]3O[C@]4(C)CC[C@@H]5[C@H](C)CC[C@@H]([C@H]2C)[C@@]35OO4)O[C@@H]2O[C@]3(C)CC[C@H]4[C@H](C)CC[C@@H]1[C@@]24OO3 | inactive |
| COc1ccc(C(=O)c2c(C)n(CCN3CCOCC3)c3ccccc23)cc1 | inactive |
| COC[C@H]1OC(=O)c2coc3c2[C@@]1(C)C1=C(C3=O)C2CCC(=O)[C@@]2(C)C[C@H]1OC(C)=O (some centres not stated) | inactive |
| C[C@]12CCC(=O)C(O)=C1CC[C@@H]1[C@@H]2CC[C@]2(C)C(=O)CC[C@@H]12 | inactive |
| CCCCC/C=C\C/C=C\C/C=C\C/C=C\CCCC(=O)NC1CC1 | inactive |
| CC1=C2C[C@@H]3[C@@H](CC=C4C[C@@H](O)CC[C@@]43C)[C@@H]2CC[C@]12O[C@H]1C[C@H](C)CN[C@H]1[C@H]2C | inactive |
| CN(C)CCN(C)CCc1ccc(Cl)c(Cl)c1 | inactive |
| CNC(=O)c1ccc(N2C(=S)N(c3ccc(C#N)c(C(F)(F)F)c3)C(=O)C23CCC3)cc1F | inactive |
| Cn1cc(C2=C(c3cn(C4CCN(Cc5ccccn5)CC4)c4ccccc34)C(=O)NC2=O)c2ccccc21 | inactive |
| Cc1cc(SCc2sc(-c3ccc(C(F)(F)F)c(F)c3)nc2C)ccc1OCC(=O)O | inactive |
| Cc1sc2c(c1C)C(c1ccc(Cl)cc1)=N[C@@H](CC(=O)OC(C)(C)C)c1nnc(C)n1-2 | inactive |
